From PubChem BioAssay
HEK cytotox: HEK 293 cell cytotoxicity; HEK 293 viability, ATP luminescence (CellTiter-Glo), 48-72 h; Potency, µM (highest dose often 115 µM), for the others: at the top dose activity change, negative = cytotoxicity, usual class: inhibitors; 94,000 tested, 6.6% active; AID 1345083; also: nearly all actives have a fitted effect of over 60% in size
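Read-out: CellTiter-Glo ATP luminescence. Cells: HEK 293, 250 cells/well. Exposure: 48 or 72 hr, 37 degree Celsius.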
NPR1 antag: blocks ANP-stimulated signaling of human Npr1 receptor | P16066 | HEK293 hNpr1 GloSensor cGMP, ANP-stimulated luminescence | Potency, µM (highest dose often 46.3 µM), without a hit: at the top dose activity change, negative = inhibition, usual class: inhibitors | 76,000 tested, 1.6% active | AID 1347048; calls by dose curve; also: nearly all actives have a fitted effect of over 60% in size
Target sequence (P16066 whole entry, looked up): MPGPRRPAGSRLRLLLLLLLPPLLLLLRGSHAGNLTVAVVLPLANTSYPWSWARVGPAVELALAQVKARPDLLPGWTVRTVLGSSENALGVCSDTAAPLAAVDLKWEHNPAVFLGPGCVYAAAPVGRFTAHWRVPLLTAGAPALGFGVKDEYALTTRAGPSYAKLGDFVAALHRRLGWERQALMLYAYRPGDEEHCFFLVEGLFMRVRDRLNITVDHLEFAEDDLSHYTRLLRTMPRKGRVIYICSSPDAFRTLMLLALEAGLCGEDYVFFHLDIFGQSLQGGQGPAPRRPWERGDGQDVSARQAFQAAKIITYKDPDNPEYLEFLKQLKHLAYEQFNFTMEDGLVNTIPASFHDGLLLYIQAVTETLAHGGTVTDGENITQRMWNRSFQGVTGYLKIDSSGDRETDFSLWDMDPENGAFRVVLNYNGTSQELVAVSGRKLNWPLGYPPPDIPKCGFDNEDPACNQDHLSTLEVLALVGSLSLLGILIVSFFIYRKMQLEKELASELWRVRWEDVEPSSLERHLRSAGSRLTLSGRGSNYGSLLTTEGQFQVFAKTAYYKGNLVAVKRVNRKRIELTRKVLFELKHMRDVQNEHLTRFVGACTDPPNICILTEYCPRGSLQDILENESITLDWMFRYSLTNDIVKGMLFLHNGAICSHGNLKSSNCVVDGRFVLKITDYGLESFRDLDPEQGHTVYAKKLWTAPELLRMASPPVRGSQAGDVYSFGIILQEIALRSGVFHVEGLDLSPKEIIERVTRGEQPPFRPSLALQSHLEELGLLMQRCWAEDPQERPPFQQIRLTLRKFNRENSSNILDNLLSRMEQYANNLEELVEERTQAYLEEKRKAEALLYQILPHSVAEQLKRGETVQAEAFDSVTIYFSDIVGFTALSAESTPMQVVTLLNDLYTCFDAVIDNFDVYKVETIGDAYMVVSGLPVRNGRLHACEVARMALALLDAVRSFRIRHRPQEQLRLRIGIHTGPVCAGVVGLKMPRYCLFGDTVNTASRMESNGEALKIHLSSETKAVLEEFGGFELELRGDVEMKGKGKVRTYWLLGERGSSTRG
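HEK293 cells stably expressing human Npr1 and cGMP GloSensor pGS-40F, loaded 2 h with 2% GloSensor reagent, given compound 30 min at room temperature. Luminescence read before and 20 min after 0.1 nM hNppA.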
FLuc inh: blocks purified firefly luciferase enzyme activity; purified P. pyralis luciferase, luminescence, biochemical; Potency, µM (highest dose often 115 µM), actives largely listed as inhibitors; 76,000 tested, 2.5% active; AID 1347043; also: nearly all actives have a fitted effect of over 65% in size
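Biochemical qHTS: compound (6-point titration) added to 10uM D-luciferin plus 10uM ATP in Tris acetate pH 7.5 buffer with Mg, Tween-20 and BSA, then purified enzyme at 10nM; light output imaged.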
NIH3T3 tox: NIH 3T3 cell cytotoxicity. AID 1345082. NIH 3T3 viability, CellTiter-Glo ATP luminescence, 48-72 h. Potency, µM (top dose mostly 96.7 µM), for the others: at the highest dose activity change, negative = cytotoxicity, most hits filed as inhibitors. 94,000 tested, 4.3% active; also: nearly all actives have a fitted effect of over 55% in size
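Mouse fibroblast NIH 3T3 cells, 400 per well, received compound via pintool and were incubated for 48 or 72 hr prior to CellTiter-Glo ATP luminescence measurement.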
GPT2 inhibitor: blocks human glutamate pyruvate transaminase 2; 100,000 tested, 0.25% active; Q8TD30; Potency, µM (titrated, usually from 57.7 µM), for the others: top-dose activity change, negative = inhibition, most hits filed as inhibitors; Recombinant GPT2, coupled pyruvate oxidase/HRP Amplex Red fluorescence; also: nearly all actives have a fitted effect of over 60% in size
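GPT2 10ng/uL, a-KG 250uM, L-Ala 2mM, HEPES pH7.5 + 0.0001% Tween; 30 min RT. Then Amplex mix (PO/HRP/ThPP), 30 min RT dark, fluorescence. AOA 50uM used as positive control.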
Numbers without * were called inactive; i = inactive; ? = inconclusive; nt = no result given; ! = repeats disagree; [ ] = another dose, or the depositor's remark. Shown are actives, neighbours in structure and some others; about 10% of the full set was active somewhere. Unless noted, calls follow the shape of the dose curve; as a rule, active = well fitted curve in the direction sought with a large enough effect; inconclusive = small, poorly fitted or top-dose-only effect, or another doubt; inactive = no such curve, though single readings can be large; an effect the other way counts as inactive or inconclusive. % is scaled to controls: 0 for no effect and ±100 for the full control effect; potency is read from the fitted curve at half-maximal effect.

SMILES	HEK cytotox	NPR1 antag	FLuc inh	NIH3T3 tox	GPT2 inhibitor
CNC(=O)[C@@H]1C[C@H](Oc2ccccc2)CN1C(=O)CCc1ccc(OC)cc1	-2%	-7%	i	-13%	-5%
C[C@]1(CO)[C@H]2Cc3sc(-c4ccccc4)nc3[C@@H](CC(=O)O)[C@]2(C)CC[C@H]1O	i	9%[70.6 µM]	i	?	-7%[88.5 µM]
COc1ccc(-c2nccn2C2CCC(N)CC2)c(Cl)c1OC (configuration not stated)	0%	-2%	i	-2%	i
COc1ccccc1-c1ccc(CN2CCCCC2C(=O)NCc2ccccc2)cc1 (configuration not stated)	32µM*	nt	nt	?	nt
Cc1cc(C)n(CC(=O)N2CCCCCNC(=O)CC2c2ccccc2)n1 (configuration not stated)	i	8%	i	-13%	i
Cc1ccc(C2Cn3nnc(-c4noc(-c5ccccc5)n4)c3CO2)cc1 (configuration not stated)	10%	-1%	i	i	-2%
COCC(=O)N1CCN(c2nccc(Nc3ccccc3F)n2)CC1	2%	nt	nt	-20%	-5%
CNC(=O)CCn1ncc2cc(OCc3ccccc3-c3ccc(F)cc3F)ccc21	79µM*	-2%[70.6 µM]	?	?	?
CC(C)C(=O)N1CCC(CCOc2ccccc2F)C1 (configuration not stated)	?	-20%	i	?	i
Cc1nc2c(c(-c3ccc(Cl)cc3)n1)CN([S+](=O)([O-])c1ccsc1)CC2	-28%	12%	i	22µM*	-1%
CC1(C(=O)NCc2ccccc2)COCc2cnc(Nc3ccccc3)nc21 (configuration not stated)	?	-29%[70.6 µM]	i	?	-12%[88.5 µM]
CN1CCC(NC(=O)c2nc3nc(-c4ccccc4)c(-c4cccc(O)c4)cc3n2C)CC1	35µM*	-6%	i	11µM*	1%
O=C(Nc1ccc(F)cc1)c1ccc2nc(-c3ccccn3)oc2c1	?	nt	nt	?	i
O=C(N[C@@H]1CN(Cc2ccccc2)C[C@H]1CO)c1cn[nH]c1	-5%	2%	i	-7%	2%
CCN1c2cc(C(=O)NCc3ccc(Br)cc3)ccc2C(=O)N2CCCCC21 (configuration not stated)	?	-15%	i	?	i
CC(C)C(O)C1CCN(c2nccc(-c3cc(C(=O)O)ccn3)n2)CC1 (configuration not stated)	-18%	0%	50µM*	-11%	-13%
CCN1CCN(C(=O)c2cc(-c3ccc(C)cc3)cn2CC)CC1	?	1%	i	?	i
FC(F)(F)c1ccccc1-c1ncc[nH]1	i	nt	nt	i	-18%[88.5 µM]
COc1ccc(-c2cc(N3CCCC(NC(=O)c4cccc(C)c4)C3)n[nH]2)cc1 (configuration not stated)	45µM*	-16%	10µM*	?	?
O=C(CCN1c2ccccc2Sc2ccccc21)N1CCCC(c2nc(C3CCOCC3)no2)C1 (configuration not stated)	40µM*	-25%	i	?	0%
COc1ccc(-c2ccnc3nc(CCc4ccc(OC)c(OC)c4)nn23)c(F)c1	45µM*	-19%	i	-29%	-3%
CC(=O)Nc1ccccc1-c1c(C)nn2c1N(CCCc1ccccc1)CCC2	?	?	i	25µM*	1%[88.5 µM]
Oc1ccc(NCCN2CCCC2)cc1	?	nt	nt	45µM*	i
O=C(O)c1ccc(CN2CCC[C@@H](O)[C@H](NC(=O)c3ccc(OCc4ccccc4)cc3)C2)cc1	i	7%	i	?	-4%
Cc1nn(CCC#N)c(C)c1[C@@H]1C=C[C@@H](NS(=O)(=O)c2cccs2)C1	-9%[172 µM]	-3%[70.6 µM]	i	45µM*	2%[88.5 µM]
SMILES	HEK cytotox	NPR1 antag	FLuc inh	NIH3T3 tox	GPT2 inhibitor
COC[C@@H]1CN(c2cnccn2)C[C@H]1C(=O)NCCc1cccnc1	4%	6%	i	2%	0%
O=C(c1ccccc1F)N1CCC2(CC1)CC(c1cccc(C(F)(F)F)c1)=NO2	40µM*	nt	nt	?	nt
O=C(COc1ccccc1)N1CCC(n2cc(-c3nc(-c4ccccc4)no3)nn2)CC1	?	0%	i	13µM*	i
Cc1ccc(C(=O)N2CCCC(n3cc(-c4nc(-c5ccccc5)no4)nn3)C2)s1 (configuration not stated)	?	10µM*	?	?	i
Cc1nc(-c2ccccc2)n(CC(=O)Nc2cccc(Cl)c2)c(=O)c1CCO	25µM*	?	i	?	i
CCOc1ccc(C(=O)NCCn2ccn3nc(-c4cc(C)ccc4C)cc3c2=O)cc1	?	2%	i	-25%	4%
CCCCCNC(=O)C1CCCN(c2nccc(Nc3ccccc3OC)n2)C1 (configuration not stated)	40µM*	nt	nt	?	-1%
CC(C)NC(=O)N(C)CC1CCOCC1	-6%	-2%	i	0%	i
CN(Cc1ccc(-c2ccccc2)cc1)C(=O)c1ccccc1	?	?	?	?	i
Cc1nn2c(c1-c1ccnn1C(C)C)N(Cc1ccc3c(c1)CCO3)CCC2	?	-2%[70.6 µM]	i	32µM*	i
Cc1ccc([S+](=O)([O-])N2CCc3nc(-c4ccc(Cl)cc4)nc(-c4ccccc4)c3C2)cc1	?	-2%	28µM*	-13%	5%
COc1cccc(-c2ccccc2NC(=O)C2CCN(c3nccnc3C)CC2)c1	?	?	i	22µM*	-15%
Cc1nn2cc(CCNC(=O)C3NCCc4[nH]cnc43)nc2s1 (configuration not stated)	i	3%	i	1%	-16%
CC(C)C[C@@H]1N[C@H](C(=O)NCCOc2ccccc2)Cc2cn(C)c3cccc1c23	40µM*	-22%[70.6 µM]	i	32µM*	?
CNC(=O)CCn1ncc2cc(OCc3ccccc3-c3ccc(OC)cc3)ccc21	100µM*	-1%[70.6 µM]	i	89µM*	1%[88.5 µM]
Cc1cccc(NC(=O)Cn2c(-c3cccc(Cl)c3)nc(C)c(CCO)c2=O)c1	40µM*	-14%	i	?	4%
COc1ccccc1-c1cccc(CN2CCCC(C(=O)NCc3ccc(C(F)(F)F)cc3)C2)c1 (configuration not stated)	18µM*	nt	nt	22µM*	?
Cc1ccc(CNC(=O)C2(CCO)CC23CCOCC3)o1 (configuration not stated)	i	-3%	i	-1%	i
O=C(C1CCCCC1)N1CCCC2(CNc3ncccc3[S+](=O)([O-])N2)C1 (configuration not stated)	-8%	nt	nt	-14%	nt
CCCNC(=O)N[C@@H]1C[C@H](COc2ccc(S(C)(=O)=O)cc2)[C@@H](O)[C@H]1O	-7%[172 µM]	1%[70.6 µM]	i	-12%[138 µM]	1%[88.5 µM]
